# Source: PubChem BioAssay
# MARV entry inh: Marburg virus entry inhibition. Marburg virus pseudotyped entry inhibition, cell reporter. Potency, µM (highest dose often 37.8 µM), inactives show top-dose activity change, negative = inhibition, actives largely listed as inhibitors. 300,000 compounds, 1.8% hits; calls by dose curve; tested in HEK293 cells; further: potency means the concentration at half of the fitted maximal effect
# HCV inhibitor: HCV inhibition; Huh7.5.1 HCVcc-Cre infection, luciferase reporter, 44 h; Potency, µM (series often up to 41.8 µM), inactives show top-dose activity change, negative = inhibition, hits mostly inhibitors; 340,000 compounds, 3.4% hits; AID 651820; active means well fitted inhibition curve with a large enough effect; inconclusive means small, poorly fitted or top-dose-only effect, or another doubt; inactive means no such curve, though single readings can be large or run the other way; further: potency means the concentration at half of the fitted maximal effect
#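 A cell-based infection assay in which seeded cells (1,000 per well) receive test compound after 4 h, are inoculated with HCVcc-Cre at approximately 0.5 moi, and are incubated 44 h before luminescence detection.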
# FMDV inh: blocks foot and mouth disease virus | FMDV antiviral cell-based qHTS | Potency, µM (doses to about 57.9 µM), inactives show at the highest dose activity change, negative = inhibition, hits mostly inhibitors | 410,000 compounds, 1.2% hits; calls by dose curve; tested in HEK293T cells; further: read-out not given here; potency means the concentration at half of the fitted maximal effect; nearly all actives have a fitted effect of over 45% in size
# HCMV antiviral: human cytomegalovirus inhibition | AID 1259415 | HFF cells, HCMV-luciferase reporter, 72 h; stronger effect = lower value | activity change, negative = inhibition, % at 57.5 µM | 410,000 compounds, 4.5% hits; in the data active means activity change below about -60%; inconclusive means no clear call, values can overlap the other calls; inactive means above about -39%
#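 HFF cells seeded 16 h at 37C, treated with compounds, infected with luciferase-reporter HCMV at MOI 1 PFU/cell; luciferase read at 72 h post infection, normalized to buffer-only and Salinomycin controls.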
# LASV entry inh: Lassa virus entry inhibition | Lassa virus pseudotype entry inhibition, cell reporter | Potency, µM (doses to about 37.9 µM), without a hit: at the top dose activity change, negative = inhibition, actives largely listed as inhibitors | 300,000 compounds, 1.2% hits; calls by dose curve; tested in HEK293 cells; further: potency means the concentration at half of the fitted maximal effect; nearly all actives have a fitted effect of over 50% in size
# The depositor's hits bear a star; ? = inconclusive; · = not tested or not shown; [ ] = remark or other dose. Most compounds without a hit are left out; they make up all but 7.9% or so of the library. On the % scale 0 is the no-effect control and ±100 the full control effect.
SMILES,MARV entry inh,HCV inhibitor,FMDV inh,HCMV antiviral,LASV entry inh
O=C(CSc1nc(=O)[nH]c2c1CCC2)NCc1ccc(F)cc1,·,·,-12%,9,8%[46.1 µM]
CCn1c(SCC(=O)Nc2ccc(Cl)cc2)nc2nc3c(cc2c1=O)CCCC3,-23%,?,-23%,?,-8%
Cc1cccc(N(C(=O)CNC(=O)c2ccco2)C(C(=O)NC2CCCC2)c2cccnc2)c1C (stereo unspecified),0%[46.1 µM],15%,17%,-12,16%[46.1 µM]
O=C(NCCCN1CCOCC1)c1onc(CSc2ccccc2)c1C(=O)NCCCN1CCOCC1,·,2%,-1%,-68*,·
COc1ccccc1N1CCN(CCCCNS(=O)(=O)c2cccc3c(N(C)C)cccc23)CC1,7.1µM*,·,·,·,15µM*
CCOC(=O)Cc1c(C)nc2c(-c3cccc(Br)c3)c[nH]n2c1=O,?,?,-18%,-93*,16µM*
C/C(=N\NC(=O)c1n[nH]c2c1CCC2)c1ccco1,?,-2%,-25%,-65*,?
O=c1c(CCc2ccccc2)nc2cnc(N3CCNCC3)nc2n1CCc1ccccc1,·,·,-7%,·,·
Cc1cccc(N2CCN(CCNC(=O)Nc3ccc(Cl)cc3)CC2)c1C,7%[46.1 µM],·,0%,-99*,14%[46.1 µM]
CC(C)c1c(C(=O)Nc2ccccc2)c(-c2ccccc2)c(-c2ccc(F)cc2)n1CC[C@@H](O)C[C@@H](O)CC(=O)O,·,·,-13%,-67*,·
COc1ccccc1Cc1c(-c2ccc(Cl)cc2)nc2ccc(C)cn12,·,·,·,60,·
O=C(Cc1ccc(S(=O)(=O)N2CCOCC2)s1)N1CCN(c2cccc(C(F)(F)F)c2)CC1,·,13µM*,-27%,·,·
COc1ccc(C2c3cccn3CCN2S(=O)(=O)c2ccccc2[N+](=O)[O-])cc1OC (stereo unspecified),·,·,-4%,-1,?
CCOC(=O)CSc1nc2ccccc2c(=O)n1CCN1CCOCC1,5%,12%,-24%,-8,31%
COc1ccc(-c2cc(C)no2)cc1S(=O)(=O)N1CCOc2ccc(Cl)cc21,·,-2%,13%,?,8%[46.1 µM]
Cc1ccc2nc(SCC(=O)N3CCCCC3)nc(=O)n2c1,25%[46.1 µM],1%,4%,-29,13%
Cn1cccc1/C=C1\SC(=Nc2cccc(O)c2)NC1=O,·,-3%,0%,25,·
CN1C(=O)C(n2ccc3ccccc32)c2cccc(F)c21 (stereo unspecified),·,·,·,8,·
O=C(COc1ncnc2ccc(Br)cc12)Nc1ccc(N2CCOCC2)cc1,0%,10%,9%,54,11%
CCCOc1ccc(-c2nonc2NC(=O)c2oc3ccc(Cl)cc3c2C)cc1OCCC,18%[46.1 µM],·,-24%,10,12%[46.1 µM]
CCCn1c(N)c(C(=O)CN(C)CC(=O)Nc2ccc(F)cc2)c(=O)[nH]c1=O,·,-4%,-12%,0,·
O=Cc1ccc(-c2ccc([N+](=O)[O-])cc2Cl)o1,2%[46.1 µM],1%,-15%,-66*,2%
CC(=O)c1ccc(Nc2cc(C)nc3ccccc23)cc1,2.8µM*,?,8%,?,?
Cc1ccc(-c2csc(NC(=O)c3ccc(-c4ccccc4)cc3)n2)o1,·,8.9µM*,-22%,·,·
CC(C(=O)O)N1C(=O)c2ccccc2C1=O (stereo unspecified),1%,6%,-10%,-99*,0%
SMILES,MARV entry inh,HCV inhibitor,FMDV inh,HCMV antiviral,LASV entry inh
Cc1ccc(S(=O)(=O)N2CCOCC2)cc1NC(=O)CSc1nnc2cc(C)c3ccccc3n12,?,?,?,-63*,?
CNc1ccccc1C(C)(C)c1cc(C)[nH]n1,·,1%,-27%,-65*,·
CC1CN(CC(=O)NCCC2COc3ccccc3O2)Cc2cc(Cl)ccc2O1 (stereo unspecified),·,·,-5%,·,·
Nc1ccc(Sc2cc(Cl)nc(N)n2)cc1,1%,9%,·,·,·
CCOc1ccc2[nH]c3c(NCCc4ccc(OC)c(OC)c4)ncnc3c2c1,?,13µM*,-20%,-66*,?
C=CCOC(=O)N[C@H](/C(C(=O)OC)=C(\C)NCc1ccccc1)c1cccc(C(F)(F)F)c1,3%[14.2 µM],·,·,·,·
CN(c1ccccc1)S(=O)(=O)c1ccc(Cl)c(C(=O)Nc2ccncc2)c1,·,?,?,-26,·
COc1ccccc1-c1nc(C#N)c(N2CCN(Cc3ccccc3)CC2)o1,-23%,11µM*,?,-33,-22%
Nc1c(C(=O)Nc2ccccc2)sc2nc3c(c(-c4ccco4)c12)CCC3,-15%,10µM*,?,-32,-16%
O=C(c1cc(COc2ccc(F)cc2Cl)on1)N1CCCCCC1,·,?,42%,70,·
COc1ccc(NS(=O)(=O)c2cc(NC(=O)c3ccco3)ccc2N2CCCCC2)cc1,14µM*,?,101%,-76*,?
COc1ccc(Nc2ncnc3sccc23)cc1,?,-13%,52%,-35,16%
Cc1oc(-c2cccc(Cl)c2)nc1CS(=O)(=O)CC(=O)NC1CCCC1,7%[46.1 µM],-7%,-5%,-62*,-6%[46.1 µM]
FC(F)(F)c1cccc(Sc2nc(-c3ccccc3)nnc2C(F)(F)F)c1,-6%,14%,?,-5,?
Cc1ccc(NC(=O)c2ccc(Cl)cc2Cl)c(C(=O)c2ccccc2)c1,·,·,-10%,-22,-20%[46.1 µM]
CN1C(=O)COC2CCC(C(=O)C3=C(C(=O)O)CCCC3)CC21 (stereo unspecified),11%,·,·,·,·
CCOC(=O)c1ccc(NC(=S)N(CCCN2CCCC2)Cc2ccco2)cc1,?,10µM*,8%,-32,0%
CCc1cc(-c2[nH]ncc2-c2ccc3c(c2)OCO3)c(O)cc1O,?,?,·,-99*,?
CC[n+]1c(/C=C/C=C/c2ccc(N(C)C)cc2)sc2ccccc21,1.8µM*,2.8µM*,?,-110*,?
Cc1ccc(N=Nc2ccc(O)cc2)c(Br)c1,?,-11%,-81%,47,10µM*
COc1ccc(OC)c(C(=O)N(Cc2cc3cccc(C)c3nc2N2CCC(O)CC2)C2CC2)c1,·,·,1%,·,·
Cc1ccccc1-c1nc(CN2CCC(C(=O)NCCCN3CCCC3)CC2)c(C)o1,?,14µM*,0%,-17,?
CN1/C(=C\C(=S)NC(=O)c2ccccc2Cl)C(C)(C)c2ccccc21,?,?,-14%,-84*,6%
Cc1cc(C)c2c(=O)cc(C(=O)NCCc3ccc(S(N)(=O)=O)cc3)oc2c1,-10%[46.1 µM],·,-27%,12,-2%[46.1 µM]
Cc1occc1C(=O)Nc1nnc(C(F)(F)F)s1,-4%,3%,36%,-10,43%
Cc1ccc(S(=O)(=O)CCC(=O)NCCN2C(=O)S/C(=C\c3ccccc3)C2=O)cc1,-23%,?,?,-26,-3%
